Compound activity: PubChem BioAssay, National Center for Advancing Translational Sciences (NCATS)
Only some compounds are listed: those with a hit (about 21% of all), similar ones and a draw of the others.
Pf growth 96h = P. falciparum growth inhibition at 96 hours. P. falciparum luciferase reporter growth, 96 h. AID 504834. 320,000 compounds, 6.9% hits. Potency, µM (series often up to 28.7 µM), inactives show top-dose activity change, negative = inhibition, actives largely listed as inhibitors; further: potency means the concentration at half of the fitted maximal effect; on the % scale 0 is the no-effect control and ±100 the full control effect
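Cell-based qHTS: luciferase-tagged P. falciparum in erythrocytes (2% hematocrit, 0.05% parasitemia final) incubated with compounds for 96 hours, 37 C, 5% CO2; luciferase detection reagent then added and luminescence measured.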
Pf growth 48h = P. falciparum growth inhibition at 48 hours (one generation). P. falciparum luciferase growth in erythrocytes, 48 h. Potency, µM (titrated, usually from 28.7 µM), without a hit: top-dose activity change, negative = inhibition, hits mostly inhibitors. 310,000 compounds, 5.9% hits. AID 504832; further: potency means the concentration at half of the fitted maximal effect; on the % scale 0 is the no-effect control and ±100 the full control effect
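Luciferase-expressing P. falciparum in infected erythrocytes (2% hematocrit, 0.1% parasitemia final) in RPMI 1640/0.5% Albumax were exposed to compound for 48 hours at 37 C, 5% CO2; growth read as luminescence.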
CHX counter = counter-screen for Shiga toxin inhibitors: cycloheximide protein synthesis inhibition | cell reporter, cycloheximide protein synthesis inhibition counterscreen | max response, % | 300,000 compounds, 12% hits; in the data active means max response mostly above about 13%, no sharp cut-off; inactive means mostly below about 14%; further: read at 38.3 µM for the half of the compounds with a filed dose; 0% is about no effect
Shiga toxin inh = Shiga toxin inhibition; Vero cells, Shiga toxin protein synthesis inhibition reporter; inhibition, % at 38.7 µM; 290,000 compounds, 9.2% hits; in the data active means inhibition mostly above about 28%, no sharp cut-off; inactive means mostly below about 43%; further: 0% is about no effect
HCMV inh = human cytomegalovirus inhibition | activity change, negative = inhibition, % at 57.5 µM | AID 1259415 | 410,000 compounds, 4.5% hits | HFF cells, HCMV-luciferase reporter, 72 h; active compounds read low; in the data active means activity change below about -60%; inconclusive means no clear call, values can overlap the other calls; inactive means above about -39%; further: on the % scale 0 is the no-effect control and ±100 the full control effect
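After 16 h attachment at 37C, HFF cells received test compound and HCMV-luciferase (1 PFU/cell); reporter luminescence read 72 h later, data normalized against buffer-only and known inhibitor Salinomycin.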
HCV inh = inhibitors of hepatitis C virus infection; Huh7.5.1 HCVcc-Cre infection, luciferase reporter, 44 h; Potency, µM (titrated, usually from 41.8 µM), for the others: top-dose activity change, negative = inhibition, actives largely listed as inhibitors; 340,000 compounds, 3.4% hits; AID 651820; further: potency means the concentration at half of the fitted maximal effect; on the % scale 0 is the no-effect control and ±100 the full control effect
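HCVcc-Cre virus at an moi near 0.5 was added right after compound to cells cultured 4 h from seeding (1,000 cells/well). Luciferase activity was determined 44 h later, 15 min after substrate addition at RT.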
* = called active by the depositor; u = inconclusive; x = no result shown; ! = a repeat was not active; [ ] = another dose, or the depositor's remark. Unless noted, the call rests on the fitted dose curve; in most records, active means well fitted inhibition curve with a large enough effect; inconclusive means small, poorly fitted or top-dose-only effect, or another doubt; inactive means no such curve, though single readings can be large or run the other way.

SMILES	Pf growth 96h	Pf growth 48h	CHX counter	Shiga toxin inh	HCMV inh	HCV inh
CCc1ccc(C2C(C(=O)Nc3ccccc3OC)=C(C)Nc3c(C(=O)Nc4ccc(C)cc4)cnn32)cc1 (stereo not drawn)	x	x	x	x	-34	x
O=C(O)c1ccc2c3c(cccc13)C(=O)N(c1ccccc1)C2=O	u	0%	-3	-19	-40	5%
CCC/C(=N/NC(=O)c1csc(C)c1C)c1ccc(Cl)s1	x	33%	36	92*	39	u
CCN(CC(=O)NC1CCCC1)S(=O)(=O)c1ccc(F)cc1	3%	u	5	1	33	-1%
CC(=O)Nc1ccc(NC(=O)Cc2ccc(-c3ccccc3)cc2)cc1	-18%	6%	13	13	-29	7%
COc1ccc(NC2=NC(C)(CO)CS2)cc1 (stereo not drawn)	32%	u	14*	40	43	7%
COc1cc2cc(C(c3nnnn3C3CCCC3)N3CCCCC3)c(=O)[nH]c2cc1OC (stereo not drawn)	21%	15%	-4	-11	13	-4%
COc1cccc2c(=O)c3ccccc3oc12	12%	123%	55*!	67*	-17	-23%[8.37 µM]
CC(=Nc1ccc(C)cc1)c1sc2ccccc2c1O	180%	32%	35*	92*	11	13µM*
COc1ccc(CNC(=O)C2CCN(c3cc(C(=O)Nc4cccc(OC)c4)ccn3)CC2)cc1	46%	-17%	0	8	0	u
O=C(CSc1nnc(CN2CCCC2)n1-c1ccccc1)c1ccc2c(c1)OCO2	x	x	x	x	20	-19%
COc1cc(CN2CCCC(CO)(Cc3cccc(Cl)c3)C2)cc2c1OCO2 (stereo not drawn)	78%	u	-4	-10	-2	-24%
CCC(C)(C)n1nnnc1C(c1ccc(C)cc1)N1CCN(Cc2ccc3c(c2)OCO3)CC1 (stereo not drawn)	u	15µM*	-4	-3	1	u
Cc1cccc(C(=O)n2c(=S)nc3ccccn32)c1	240%	x	29*	83*	x	4%
CC(C)Oc1cccc(NC(=O)c2cnccc2C(F)(F)F)c1	-3%	5%	-2	-2	28	-2%
O=C1c2cccc3c(N4CCCCC4)ccc(c23)C(=O)N1c1ccc(O)cc1	24%	-20%	18*	49	-62*	-2%
CC(=O)Nc1ccc(NC(=O)C(C)c2cccc(C(=O)c3ccccc3)c2)cc1 (stereo not drawn)	u	-17%	-1	3	-4	-7%
CN(C)c1oc(/C=C/c2ccccc2)nc1C#N	66%	106%	44*	48*	65	-13%
COc1ccc(CCNC(=O)Cn2nnc(-c3cccc(C(F)(F)F)c3)n2)cc1OC	x	x	x	x	5	x
COCCOC(=O)c1c(C)nc(SCC(=O)Nc2ccc(OC)cc2)c(C#N)c1-c1ccco1	7%[5.75 µM]	x	17	-10	29	-11%
CCOC(=O)c1c(C)[nH]c(C(=O)COC(=O)COc2ccc(OC)cc2)c1C	12%	22%	-2	-15	-13	-2%
O=S(=O)(c1cccc(F)c1)N1CCC(Oc2ccc(-n3cnnn3)cc2)CC1	x	x	x	x	-96*	x
Cc1cccc(CNC(=O)C2CCN(S(=O)(=O)c3ccc4c(c3)CCCN4C(=O)C3CCC3)CC2)c1	x	x	x	x	-21	x
c1cc2c(cc1CNc1ccc(N3CCOCC3)cc1)OCO2	x	x	x	x	31	x
Cc1noc(/C=C/Nc2ccc(F)cc2F)c1[N+](=O)[O-]	399%	340%	53*	141*	39	-25%
COC(=S)N/C(=N\S(=O)(=O)c1ccc(Cl)cc1)c1ccccc1	3%	23%	-2	-7	31	11%
Nc1ccn(C2OC(CO)C(O)C2F)c(=O)n1 (stereo not drawn)	x	x	x	x	-82*	x
O=c1c2c(nc3cc(-c4ccccc4)[nH]n13)CCS2	272%	49%	43*	75*	36	-8%
CCOC(=O)c1ccc(NC(=O)c2cccc3c2C(=O)N(CC2CCCO2)C3)cc1 (stereo not drawn)	u	u	-1	4	-22	-11%
